Hit rate of the full screen: of about 420,000 compounds, about 50,000 (12%) were called active. Entries that show only a call come without a potency. Another 26% or so got no clear call; they are omitted. The sample holds actives, similar compounds and a random draw of the others, so the mix is not that of the screen. Unmarked numbers belong to inactive results. Calls follow the shape of the dose curve; as a rule, active = well fitted inhibition curve with a large enough effect; inconclusive = small, poorly fitted or top-dose-only effect; inactive = flat fitted curve, though single readings scatter.
Potency is read from the fitted curve at half-maximal effect.

The experiment in a line: qHTS for Inhibitors of human tyrosyl-DNA phosphodiesterase 1 (TDP1): qHTS in cells in presence of CPT. Also: nearly all actives have a fitted effect of over 55% in size. Conditions: chicken DT40 Tdp1-/-;hTDP1 cells + 20 nM CPT, ATP luminescence, 48 h; series mostly up to 46.2 µM. The method in brief: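 Chicken DT40 Tdp1-/- cells complemented with human TDP1, 400 cells/well, exposed to compounds plus 20 nM camptothecin for at least 48 h at 37 C; viability read as ATP content by CellTiter-Glo luminescence.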
For orientation: Quantitative high-throughput screening tests each substance at several concentrations.
In the case of `Nc1nc(NC(=O)/C=C/c2ccccc2)nn1-c1ccccc1`, the Potency result is “inactive”.
Still for that read-out and setting: the result for `COC(=O)c1sccc1-n1cccc1C(=O)C(=O)N1CCCCC1` reads “inactive”.
Same read-out and setting: the result for `CCCCN(CC)CCCNC(=O)c1nn(C)c2c1CS(=O)(=O)c1ccccc1-2` reads “inactive”; that for `Cc1cc(C)n2c(NCc3ccccc3)c(CC(C)C)nc2n1`, 14.6 µM (active).
In the case of `COc1nc(-c2ccc(Cl)cc2)ccc1-c1noc(-c2cccs2)n1`, the Potency result was “inactive”.
As for `Cn1cc(C(=O)c2ccc(Cl)cc2Cl)cc1C(=O)NN`, the Potency result is “inactive”.
In the case of `CC(=O)Nc1ccc(OC(=O)COc2ccc(Br)cc2)cc1`, the Potency entry was “inactive”.
On the same count and under the same terms, the result for `O=C(Cc1ccc(S(=O)(=O)N2CCOCC2)s1)Nc1ccc(Br)c(C(F)(F)F)c1` reads 14.6 µM (active); that for `COC(=O)CCCCC1=CCC2C(=O)C=C(O)C2C1` (configuration not stated), “inactive”; that for `CC(=O)Nc1cccc(C(=O)Nc2nc(C)cs2)c1`, “inactive”.
The same measure, in the same setting: the result for `CCOC(=O)C1CCCN(C(=O)c2ccc(CS(=O)(=O)c3ccc(Br)cc3)o2)C1` (configuration not stated) reads “inactive”; that for `CCCn1c(N)c(C(=O)CSc2nnc(Cc3cccs3)n2C2CC2)c(=O)[nH]c1=O`, “inactive”; that for `Cc1ccc(OCCCC(=O)Nc2ccc(N3CCOCC3)cc2)cc1`, “inactive”.
For `C(=Nc1ccc(/C=C/c2ccnc3ccccc23)cc1)c1cc2c3c(c1)CCCN3CCC2`, the Potency was 11.2 µM (active).
The same measure, in the same setting: then `O=C(O)C(c1cccs1)C1(O)CCCCC1` (configuration not stated), with “inactive”; and `COc1ccc(-c2nn3c(-c4ccc(OC)cc4)nnc3c3ccccc23)cc1`, with “inactive”.
In the case of `COc1ccc(/C=C2\SC(=S)N(CCC(=O)N3CCOCC3)C2=O)cc1OC`, the Potency entry is “inactive”.
Regarding `COc1cccc(C(=O)NCCS(=O)(=O)NCC2CCCO2)c1` (configuration not stated), the Potency result was “inactive”.
The same measure, in the same setting: the result for `c1ccc(Cc2ccc(OCCn3ccnc3)cc2)cc1` reads 20.6 µM (active); that for `CN1CCN(C(CNC(=O)c2ccccc2F)c2ccc3c(c2)OCO3)CC1` (configuration not stated), “inactive”.
Same read-out and setting: then `Cc1nnc(SCC(=O)N/N=C/c2cn(-c3ccccc3)nc2-c2ccc(F)cc2)n1-c1ccccc1`, with “inactive”; and `CCCNC(=O)C1CCN(c2nc3ccc(C)cc3[nH]2)CC1`, with “inactive”; and `O=C(Cc1ccc(Cl)cc1)c1ccccc1`, with “inactive”.
In the case of `O=c1n(Cc2cccc(C(F)(F)F)c2)c2ccccc2c2nc(-c3ccccc3)nn12`, the Potency is 23.1 µM (active).
Still for that read-out and setting: the result for `Cc1oc(C(N)=O)cc1COc1ccc(C(N)=O)cc1` reads “inactive”; that for `CCc1ccccc1NC(=O)CN(C)C(=O)c1cc(C2CC2)nn1-c1ccccc1`, “inactive”; that for `O=C(O)CSCc1nc2ccccc2s1`, “inactive”.
Take `COc1ccccc1-c1n[nH]nc1C1=CC(=O)CC(C)(C)C1`: the Potency result is “inactive”.
For the molecule `O=[N+]([O-])c1c(NCCO)cc(Sc2nc3ccccc3s2)c2nonc12`, the Potency is 0.82 µM (active).
The same measure, in the same setting: then `CC(=O)c1nnn(-c2ccc(Cl)cc2C#N)c1C`, with “inactive”; and `CCn1cc(CNC(=O)c2cc([N+](=O)[O-])c(C)c([N+](=O)[O-])c2)cn1`, with “inactive”; and `C=CCO/N=C(\C)c1c(O)c(C)c(-c2ccccc2)n(-c2ccccc2)c1=O`, with “inactive”.
Still for that read-out and setting: then `CCOC(=O)C1CCCN(C(=O)CSc2nnc3nc(C)cc(C)n23)C1` (configuration not stated), with 25.9 µM (active); and `COCCCNC(=O)C1CC(=O)N(CCc2ccc(F)cc2)C1` (configuration not stated), with “inactive”; and `COc1ccc(C(=O)COC(=O)Cn2cnc3c2c(=O)n(C)c(=O)n3C)c(OC)c1`, with “inactive”.
Same read-out and setting: then `C/C(N)=C(/C#N)C(=O)COC(=O)C1=NN(c2ccccc2)C(=O)CC1`, with “inactive”.
With `O=S(=O)(c1cccc2nonc12)N1CCN(c2cccc(Cl)c2)CC1`, the Potency entry was “inactive”.
`CCOc1cc(NC(=O)c2ccco2)c(OCC)cc1NC(=O)COc1ccccc1`: the Potency is 4.11 µM (active).
The same measure, in the same setting: then `Cc1cc(C)cc(NC(=O)C2CCCN(S(=O)(=O)c3ccc4[nH]c(=O)ccc4c3)C2)c1` (configuration not stated), with “inactive”; and `COC(=O)c1ccc(CSc2nc3ccccc3c(=O)n2-c2cccc(OC)c2)o1`, with 20.6 µM (active).
Consider `Cc1csc(=O)n1CCC(=O)OCC(=O)NNC(=O)c1ccc(Br)cc1`, for which the Potency entry is “inactive”.
Same read-out and setting: then `Cc1occc(=O)c1OCc1ccc(F)cc1`, with “inactive”; and `CCOC(=O)c1c(C)oc2nc(C)nc(Nc3ccc(CC)cc3)c12`, with “inactive”; and `Cc1csc(SCC(=O)Nc2ccc(C)c(S(=O)(=O)N(C)C)c2)n1`, with “inactive”.
The same measure, in the same setting: the result for `COC(=O)Cc1csc(/N=C/c2c(O)n(-c3cccc(C(F)(F)F)c3)c(=O)c3ccccc23)n1` reads 6.51 µM (active).
On the same count and under the same terms, the result for `CN1CCN(Cc2c(C(=O)N3CCc4ccccc4C3)nc3ccc(Cl)cn23)CC1` reads “inactive”; that for `COc1ccc(CC(N)c2csc(NC(=O)Nc3ccc(C(C)C)cc3)n2)cc1` (configuration not stated), 6.51 µM (active); that for `CCOc1ccc(CN2CCN(Cc3ccc4cc(F)ccc4n3)CC2CCO)cc1` (configuration not stated), “inactive”.
On to `CO[C@H]1[C@H](NC(=O)C(C)C)c2ccccc2C12CCN(Cc1cnc(N(C)C)s1)CC2`, for which the activity change, negative = growth inhibition is 1.26% [at 9.04 µM].
`Cc1c(-c2ccccc2)nc(N)c(C#N)c1-c1cccs1`: the Potency result was “inactive”.
For `Nc1ccc(N=Nc2ccccc2Cl)c(N)n1`, the Potency entry is “inactive”.
The same measure, in the same setting: then `CN(C)/C=C(\C#N)C(=O)c1cccnc1Oc1cccc(F)c1`, with “inactive”; and `CCOC(=O)c1c(C)[nH]c(CCC(=O)NCCCN2CCN(c3cccc(Cl)c3)CC2)c1C`, with 13 µM (active).
In the case of `CCn1c(CC(=O)Nc2ccccc2C)nnc1SCC(=O)NC1=NCCS1`, the Potency result is “inactive”.
Same read-out and setting: then `CC(=O)Nc1ccccc1-c1nc(CNC(=O)c2ccc(Cl)cc2)c(C)o1`, with “inactive”; and `O=S(=O)(c1ccccc1)c1nc(-c2ccccc2)oc1NCCCN1CCOCC1`, with “inactive”.
With `Cc1n[nH]c(=O)c2c(NC(=O)CSc3cc(Cl)ccc3Cl)oc(C)c12`, the Potency entry is “inactive”.
Still for that read-out and setting: then `CCC(C(=O)Nc1ccc2c(c1)OCCO2)c1ccccc1` (configuration not stated), with “inactive”; and `Brc1ccccc1C1N=C(c2ccccc2)NO1` (configuration not stated), with “inactive”; and `CC(=O)c1cccc(NC(=O)c2nc(-c3ccccc3)n(-c3cccc(C)c3)n2)c1`, with 16.4 µM (active).
For the molecule `Cc1ccc(NC(=O)CCN2C(=O)c3ccccc3C2=O)cc1C`, the Potency result was “inactive”.
In the case of `COc1ccc(/C=C/C(=O)NC(=S)NN2CCCCC2c2cccnc2)cc1` (configuration not stated), the Potency entry was “inactive”.
Still for that read-out and setting: then `O=c1cc(-c2ccccc2)n2c(SCc3ccccc3)nnc2[nH]1`, with “inactive”.
Take `NC(=O)c1ccc(N2CCCC2)nc1`: the Potency result is “inactive”.
The same measure, in the same setting: then `CCOc1ccc(NC(=O)C(=O)NCCc2csc3nc(-c4ccccc4F)nn23)cc1`, with “inactive”; and `OC(COc1ccccc1)CN1CCN(c2cccc(Cl)c2)CC1` (configuration not stated), with “inactive”.
Consider `OC(CNCc1ccc2c(c1)OCO2)COc1ccccc1` (configuration not stated), for which the Potency entry was “inactive”.
Regarding `CC(C)OCCCNC(=O)CNC(=O)c1cccs1`, the Potency result is “inactive”.
Same read-out and setting: the result for `O=C(CN1C(=O)S/C(=C\c2ccccc2F)C1=O)NCCCn1ccnc1` reads “inactive”.
Consider `COCCNc1ncnc2ccc(-c3cccnc3)cc12`, for which the Potency is 14.6 µM (active).
Same read-out and setting: then `CCOCCCNC(=O)C(NC(=O)CNC(=O)c1ccccc1)c1ccc(C)cc1` (configuration not stated), with “inactive”; and `Nc1cc(N2CCCCCC2)c2nonc2c1[N+](=O)[O-]`, with “inactive”; and `COc1cc(SC)ccc1C(=O)NNC(=O)C1COc2ccccc2O1` (configuration not stated), with “inactive”.
`Cc1sc2ncn(CC(=O)NCCN(C)C)c(=O)c2c1S(=O)(=O)N1CCC(C)CC1`: the Potency entry is “inactive”.
Still for that read-out and setting: then `O=C(CN1CCN(C(=O)c2ccco2)CC1)Nc1ccc2c(c1)OCO2`, with “inactive”; and `CCCn1nc(NC(=O)C(C)C)c2cc3cc(OC)ccc3nc21`, with 29.1 µM (active); and `CC[C@@H](C)[C@@H](C(=O)N1CCN(C(=O)OC(C)(C)C)CC1)n1cc(CCC(=O)O)nn1`, with “inactive”.
On to `COCCNC(=O)CSc1nc2sccc2c(=O)n1-c1ccccc1`, for which the Potency result was “inactive”.
The same measure, in the same setting: then `CC(CC(=O)Nc1ccc(F)cc1F)S(=O)(=O)c1ccc2c(c1)NC(=O)CO2` (configuration not stated), with “inactive”.
Take `C=CCn1c(=NC(=O)c2ccc(S(=O)(=O)N3CCCC3)cc2)sc2cc(NC(C)=O)ccc21`: the Potency entry is “inactive”.
For `CCCc1cc(=O)[nH]c(SCC(=O)Nc2sc3c(c2C#N)CCCC3)n1`, the Potency entry is “inactive”.
Still for that read-out and setting: the result for `CCCCCCCCn1c2c(c(=N)c3c1CCC3)CCCC2` reads 0.92 µM (active).
In the case of `CSc1nc2c(c(=O)[nH]1)C(c1cccc(Cl)c1Cl)CC(=O)N2` (configuration not stated), the Potency result is “inactive”.
The same measure, in the same setting: the result for `CC1Cc2cc(S(=O)(=O)CCC(=O)NCc3ccc(Cl)cc3)ccc2N1C(=O)C1CC1` (configuration not stated) reads 3.66 µM (active); that for `CCOC(=O)c1sc(NC(=O)c2sc(C)nc2C)nc1C`, “inactive”.
On to `COC(=O)c1cc(NC(=O)c2sc3ccccc3c2Cl)cc(C(=O)OC)c1`, for which the Potency entry is “inactive”.
On the same count and under the same terms, the result for `O=C1Cc2cc(S(=O)(=O)Nc3cccc(F)c3)ccc2N1` reads “inactive”; that for `C[C@@H](NC(=O)OC(C)(C)C)c1nnc(S(=O)(=O)Cc2ccccc2)o1`, 0.651 µM (active).
Same read-out and setting: then `COc1ccc(/C=C(\C#N)C(=O)OCC(=O)N(C)C2CCS(=O)(=O)C2)cc1` (configuration not stated), with “inactive”; and `COc1ccc2c(c1)C(NS(=O)(=O)OCC(Cl)(Cl)Cl)CCC2` (configuration not stated), with “inactive”.
Same read-out and setting: the result for `CCN(CC)CCN1C(=O)C2C(C(=O)Nc3ccc(Br)cc3)C3C=CC2(O3)C1C(=O)NC1CCCCC1` (configuration not stated) reads “inactive”.
Consider `COc1ccc2cc(C(=O)NCC3CCCO3)[nH]c2c1` (configuration not stated), for which the Potency result was “inactive”.
For the molecule `O=C(c1ccc2c(c1)N(Cc1ccccc1)C(=O)c1ccccc1S2(=O)=O)N1CCC(Cc2ccccc2)CC1`, the Potency is 8.2 µM (active).
With `CCCn1c(C(C)Nc2nc(-c3ccc(C)cc3)cs2)nc2cc(Cl)c(N3CCCCC3)cc21` (configuration not stated), the Potency entry is “inactive”.
On to `CCOC(=O)C1(Cc2cccc(OC)c2)CCCN(C(=O)CCSC)C1` (configuration not stated), for which the Potency entry was “inactive”.
As to `CCn1cc(CN2CCC(C(=O)Nc3cccc(-c4cccc(Cl)c4)c3)CC2)cn1`, the Potency was 16.4 µM (active).
Turning to `Cc1ccc(CNC(=O)[C@@H](NC(=O)Cc2ccccc2)C(C)C)cc1`, the Potency result is “inactive”.

Source of the values: PubChem BioAssay AID686979 (National Center for Advancing Translational Sciences (NCATS), 2013).
